Assays:
Test in all cases: cross-link between two proteins; affinity purification or IP with mass spectrometry; cross-linking mass spectrometry
Calreticulin = Calreticulin (UniProt P14211)
Integrin alpha-3 = Integrin alpha-3 (UniProt Q62470)
Integrin alpha-5 = Integrin alpha-5 (UniProt P11688)

Measured: listed as a hit

Chain of UniProt Q62470 (Q62470 whole entry): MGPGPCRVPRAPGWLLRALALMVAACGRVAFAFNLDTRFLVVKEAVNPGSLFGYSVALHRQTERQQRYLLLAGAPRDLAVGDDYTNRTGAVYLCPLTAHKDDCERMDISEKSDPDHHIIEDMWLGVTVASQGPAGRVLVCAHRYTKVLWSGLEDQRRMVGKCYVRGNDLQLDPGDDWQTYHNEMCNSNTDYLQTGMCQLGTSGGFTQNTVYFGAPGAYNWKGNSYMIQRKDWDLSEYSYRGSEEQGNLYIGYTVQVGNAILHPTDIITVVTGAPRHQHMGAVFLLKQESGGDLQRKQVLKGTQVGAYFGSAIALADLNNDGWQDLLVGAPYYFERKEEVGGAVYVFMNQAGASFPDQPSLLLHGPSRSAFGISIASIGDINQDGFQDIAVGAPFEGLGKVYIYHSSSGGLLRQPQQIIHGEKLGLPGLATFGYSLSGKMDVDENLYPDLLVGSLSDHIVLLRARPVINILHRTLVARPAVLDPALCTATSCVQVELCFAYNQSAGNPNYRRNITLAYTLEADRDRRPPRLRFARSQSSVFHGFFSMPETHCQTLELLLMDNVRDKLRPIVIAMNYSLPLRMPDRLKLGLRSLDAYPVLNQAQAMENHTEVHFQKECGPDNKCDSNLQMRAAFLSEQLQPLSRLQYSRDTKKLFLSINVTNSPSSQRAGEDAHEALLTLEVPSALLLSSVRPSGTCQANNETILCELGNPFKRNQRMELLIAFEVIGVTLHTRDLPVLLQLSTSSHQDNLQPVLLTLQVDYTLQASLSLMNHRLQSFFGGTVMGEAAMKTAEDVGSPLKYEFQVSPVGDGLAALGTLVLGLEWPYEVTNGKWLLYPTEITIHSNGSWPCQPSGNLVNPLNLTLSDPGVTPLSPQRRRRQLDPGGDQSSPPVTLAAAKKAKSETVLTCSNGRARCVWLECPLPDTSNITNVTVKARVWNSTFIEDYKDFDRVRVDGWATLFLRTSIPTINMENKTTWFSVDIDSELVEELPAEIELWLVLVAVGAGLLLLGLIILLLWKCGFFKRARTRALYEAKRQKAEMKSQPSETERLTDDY
Chain of UniProt P14211 (P14211 whole entry): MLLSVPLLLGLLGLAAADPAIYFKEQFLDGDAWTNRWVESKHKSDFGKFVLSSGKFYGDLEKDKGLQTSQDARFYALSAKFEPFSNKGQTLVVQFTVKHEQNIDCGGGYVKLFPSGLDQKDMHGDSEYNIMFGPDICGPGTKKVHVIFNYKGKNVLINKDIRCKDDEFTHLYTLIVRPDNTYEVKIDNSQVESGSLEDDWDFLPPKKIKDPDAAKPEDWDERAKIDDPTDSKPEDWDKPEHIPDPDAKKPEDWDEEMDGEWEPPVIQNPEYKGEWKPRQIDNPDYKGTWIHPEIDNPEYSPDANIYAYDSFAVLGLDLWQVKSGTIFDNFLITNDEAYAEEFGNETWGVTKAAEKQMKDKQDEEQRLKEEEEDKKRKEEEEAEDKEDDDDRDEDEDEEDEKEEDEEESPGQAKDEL
Chain of UniProt P11688 (P11688 whole entry): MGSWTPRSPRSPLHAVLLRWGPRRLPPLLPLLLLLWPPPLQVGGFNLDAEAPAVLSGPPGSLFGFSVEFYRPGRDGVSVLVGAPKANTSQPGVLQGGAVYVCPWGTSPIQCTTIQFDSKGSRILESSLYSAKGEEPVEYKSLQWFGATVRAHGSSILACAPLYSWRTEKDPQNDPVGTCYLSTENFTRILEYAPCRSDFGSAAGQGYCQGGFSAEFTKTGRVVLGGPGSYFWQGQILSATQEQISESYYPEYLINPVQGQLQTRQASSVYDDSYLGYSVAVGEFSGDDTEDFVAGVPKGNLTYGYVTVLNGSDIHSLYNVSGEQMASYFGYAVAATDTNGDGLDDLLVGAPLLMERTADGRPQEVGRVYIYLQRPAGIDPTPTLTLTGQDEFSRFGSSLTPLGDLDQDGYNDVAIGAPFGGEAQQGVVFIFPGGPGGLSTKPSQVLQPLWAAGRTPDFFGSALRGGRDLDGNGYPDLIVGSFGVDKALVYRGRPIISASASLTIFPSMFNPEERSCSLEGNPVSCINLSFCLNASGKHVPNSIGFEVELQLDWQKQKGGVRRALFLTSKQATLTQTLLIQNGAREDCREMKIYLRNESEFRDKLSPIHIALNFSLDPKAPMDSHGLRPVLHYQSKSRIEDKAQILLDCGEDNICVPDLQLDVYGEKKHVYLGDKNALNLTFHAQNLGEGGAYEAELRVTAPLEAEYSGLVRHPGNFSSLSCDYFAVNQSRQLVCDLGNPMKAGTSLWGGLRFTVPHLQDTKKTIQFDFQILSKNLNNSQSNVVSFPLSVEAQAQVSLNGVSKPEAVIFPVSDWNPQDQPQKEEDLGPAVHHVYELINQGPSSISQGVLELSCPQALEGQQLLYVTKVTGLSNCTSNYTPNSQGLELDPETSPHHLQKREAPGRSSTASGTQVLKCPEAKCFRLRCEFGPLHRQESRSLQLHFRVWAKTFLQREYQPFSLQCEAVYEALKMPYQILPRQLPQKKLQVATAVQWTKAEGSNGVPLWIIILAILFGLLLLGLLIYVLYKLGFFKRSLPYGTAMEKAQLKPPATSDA

Integrin beta-1, P09055
yes: all assays above

From paper PMC11624278
